Measured values published in PubChem BioAssay AID1259400 (National Center for Advancing Translational Sciences (NCATS), 2018).
Hit rate of the full screen: of about 350,000 compounds, about 2,100 (0.6%) were called active. Roughly 1% stayed inconclusive and do not appear here.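 The calls were made as follows: active = activity change of -60% or lower, but not beyond a set lower limit; inconclusive = change between -60% and -40%, or beyond the set limit; inactive = change above -40%.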 This excerpt belongs to a sample that is enriched for actives.

Target: Relaxin receptor 1 (Homo sapiens) (UniProt Q9HBX9)
Assay: qHTS Assay for Antagonists of the Relaxin Receptor RXFP1
Conditions: HEK293-RXFP1, relaxin-stimulated cAMP HTRF, 30 min; at 57.5 µM; stronger effect = lower value
% is scaled to controls: 0 for no effect and ±100 for the full control effect.

Chain of Relaxin receptor 1 (Homo sapiens) (Q9HBX9 whole entry, looked up): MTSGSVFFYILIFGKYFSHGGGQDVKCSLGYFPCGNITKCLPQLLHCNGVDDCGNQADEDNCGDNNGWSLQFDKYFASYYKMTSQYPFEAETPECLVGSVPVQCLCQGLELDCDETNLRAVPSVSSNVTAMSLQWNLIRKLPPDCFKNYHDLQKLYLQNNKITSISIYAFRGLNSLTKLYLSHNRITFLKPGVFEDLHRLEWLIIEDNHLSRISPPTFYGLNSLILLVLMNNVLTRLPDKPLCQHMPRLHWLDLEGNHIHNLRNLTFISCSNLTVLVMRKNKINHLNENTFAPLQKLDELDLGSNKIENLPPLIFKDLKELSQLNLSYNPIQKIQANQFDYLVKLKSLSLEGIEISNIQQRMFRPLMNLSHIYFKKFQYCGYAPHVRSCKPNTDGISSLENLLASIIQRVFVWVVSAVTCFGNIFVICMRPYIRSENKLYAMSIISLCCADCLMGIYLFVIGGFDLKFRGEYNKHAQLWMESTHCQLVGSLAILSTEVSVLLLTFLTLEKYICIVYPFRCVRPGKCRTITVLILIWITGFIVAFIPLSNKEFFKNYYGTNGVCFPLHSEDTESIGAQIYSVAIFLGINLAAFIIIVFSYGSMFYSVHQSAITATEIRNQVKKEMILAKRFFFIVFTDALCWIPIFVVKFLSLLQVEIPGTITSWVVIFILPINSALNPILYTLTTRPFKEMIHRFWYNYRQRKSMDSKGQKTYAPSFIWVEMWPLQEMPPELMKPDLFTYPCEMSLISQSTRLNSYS

Activity change, negative = inhibition, inactive:
CC(C)OCC(O)CN1CCN(C(c2ccccc2)c2ccccc2)CC1 (stereo not drawn) -2.44%
Cc1ccc2nc(-c3ccc(O)cc3)c(Nc3ccc4c(c3)OCO4)n2c1 15.3%
CC1CCN(S(=O)(=O)c2ccc3c(ccn3CCC(=O)NCc3ccc(N(C)C)cc3)c2)CC1 -7.88%
O=C(Nc1ccncc1)c1ccccc1[N+](=O)[O-] 11.1%
O=S(=O)(NCC(c1ccccc1)N1CCc2ccccc21)c1ccccc1 (stereo not drawn) -18.8%
CCCCOCCOC(=O)c1cccnc1 8.56%
O=C(CSc1ccc([N+](=O)[O-])cn1)Nc1ccc(N2CCOCC2)c(Cl)c1 -1.58%
CC(=O)C1=C(C)NC(C)=C(C(C)=O)C1c1cn(-c2ccccc2)nc1-c1cccs1 -18.3%
CCN(CC)CCN(C(=O)c1ccc2c(c1)CCCC2)c1nc2c(OC)cccc2s1 -18.9%
CCc1ccccc1NC(=O)c1sc2nc3c(cc2c1N)CN(Cc1ccccc1)CC3 -0.166%
CCN(CCCNC(=O)CSc1cc(=O)n(C)c2cc(Cl)ccc12)c1cccc(C)c1 14%
CN1CCN(CCCNC(=O)c2ccc(/C=C3\Oc4ccccc4N(Cc4ccc(Cl)cc4)C3=O)cc2)CC1 6.65%
CCCC12CN3CC(CCC)(CN(C1)C3c1c[nH]c3ccc(OC)cc13)C2=O (stereo not drawn) -18.6%
O=C(COc1ccccc1Cl)Nc1ccc2nc(SCC(=O)N3CCCC3)sc2c1 0.0142%
Cc1c(C)n(Cc2ccc(Cl)cc2)c2ccc(C(=O)N3CCN(c4ccccc4F)CC3)cc12 -18.8%
CCOc1ccc(C(NC(=O)c2cc(OC)c(OC)c(OC)c2)c2cc(Cl)c3cccnc3c2O)cc1 (stereo not drawn) -12.8%
CSc1ccccc1-c1nnc(NC(=O)c2ccc3c(c2)OCCO3)o1 23.7%
OCCN(Cc1ccccc1)Cc1ccc(Cl)cc1 -15.6%
Cc1cccc(C)c1NC(=O)c1ccc(N)cc1 14.2%
Cc1ccc(-c2nc3ccccn3c2Nc2c(C)cccc2C)o1 -10.4%
O=C(NCc1cccnc1)c1cn(-c2ccccc2)nc1-c1cccs1 -17.9%
Cc1nnc(C(=O)NC(C)(C)c2nc(C(=O)NCc3ccc(F)cc3)c(O)c(=O)n2C)o1 -18.2%
COc1ccc(-c2[nH]ncc2/C=N/NC(=O)c2cc(Br)ccc2O)c(OC)c1 -30%
Cc1ccc2nc3c(cc(C(=O)NC4CCCCC4)c(=N)n3C(C)C)c(=O)n2c1 -8.15%
CCOC(=O)N1CCc2c(sc3c2c(=O)n(Cc2ccccc2)c(=O)n3CC(=O)Nc2cccc(C)c2)C1 4.91%
CCOc1ccc(Nc2ncnc3scc(-c4ccc(OC)cc4)c23)cc1 -16.5%
COc1ccc(CCNC(=O)c2c3c(nc4ccccc24)C(=O)N(C2CCCCC2)C3)cc1OC -34%
CCS(=O)(=O)c1ncc(N(Cc2ccc(F)cc2)Cc2ccco2)c(C(=O)Nc2cc(C)ccc2C)n1 -11.8%
CCOc1ccc(N(C(=O)c2snc(C(N)=O)c2N)C(C(=O)NCC2CCCO2)c2c[nH]c3ccccc23)cc1 (stereo not drawn) -6.04%
CCc1nc(-c2cc(S(=O)(=O)N3CCN(c4ccc(OC)cc4)CC3)ccc2OC)no1 0.921%
COC(=O)[C@@H]1CC2=CC(=O)CC[C@]2(C)[C@@]23O[C@@H]2C[C@@]2(C)[C@@H](CC[C@@]24CCC(=O)O4)[C@H]13 12.2%
Cc1ccc(Cl)cc1N1CCN(C(=O)c2cnc3c(-c4ccc(F)cc4)c(C)nn3c2C)CC1 -19.1%
COc1ccccc1N1CCN(CCCNC(=O)c2cnn(-c3ccccc3Cl)c2C2CCN(C(=O)OC(C)(C)C)CC2)CC1 -27.8%
Cc1ccc(Cn2c(=O)n(Cc3nc(-c4ccccc4)no3)c(=O)c3cc4c(cc32)OCO4)cc1 15.5%
Cc1cccc(-n2ncc(C(=O)N3CCC(C)CC3)c2C2CCN(C(=O)OC(C)(C)C)CC2)c1 1.6%
Cc1ccc(C2C=C(c3ccc(Cl)cc3)Nc3nc(NC(=O)CCC(=O)O)nn32)cc1 (stereo not drawn) -0.127%
CCCSc1ncc(Cl)c(C(=O)Nc2c(C(=O)Nc3ccccc3)oc3ccccc23)n1 4.58%
Cc1cccc(-n2ncc(C(=O)N3CCN(c4ccc(Cl)cc4)CC3)c2C2CCN(C(=O)OC(C)(C)C)CC2)c1 -19.9%
O=C(Nc1c(C(=O)N2CCN(c3ccc(F)cc3)CC2)oc2ccccc12)c1ccco1 -14.5%

Activity change, negative = inhibition, active:
Cc1nnc(N/N=C/C2CC=CCC2)[nH]c1=O (stereo not drawn) -71.6%
Oc1ccc(/C=N/Nc2ccc(C(F)(F)F)cn2)cc1O -72.1%
O=[N+]([O-])c1c(NCCO)cc(Sc2nc3ccccc3s2)c2nonc12 -71%
CC(=O)Oc1ccccc1C(=O)Nc1ncc([N+](=O)[O-])s1 -60.7%
O=C(N/N=C/C=C/c1ccco1)c1cccs1 -79.6%
O=C(O)c1ccc(N/N=C/c2cn(-c3ccccc3)nc2-c2cccs2)cc1 -105%
O=C(NCCN1CCOCC1)c1ccc(/C=C2\Sc3ccccc3N(Cc3ccc(F)cc3)C2=O)cc1 -82.1%
Cc1nnnn1/C(=C\c1ccccc1)C(=O)OCC(=O)N1CC2(C)CC1CC(C)(C)C2 (stereo not drawn) -62.1%
Cc1cccc(NC(=O)c2nc(S(=O)(=O)Cc3ccccc3)ncc2Cl)c1 -89.5%
